Source: PubChem BioAssay AID1159580 (chemical genetic matrix, 2015)
Hit rate of the full screen: of about 5,500 compounds, about 2,000 (36%) were called active. Not shown: some 18% with an inconclusive outcome. No stated cut-off is given here; in the data, active means normalized growth mostly below about 0.91 (no sharp cut-off); inconclusive means no clear call, values can overlap the other calls; inactive means mostly above about 0.92. The list shows a part of the results.

Assay: chemical genetic growth profiling, strain panel (AID 1159580);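 further: tested at 20 µM; growth read once vehicle control cultures reached saturation at 30 °C; 1 = growth at the plate median or of vehicle wells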
Settings: growth OD
[1] = S. cerevisiae deletion strains, locus YAL013W, strain DEP1, stronger effect = lower value
[2] = S. cerevisiae deletion strains, locus YBR229C, strain ROT2, stronger effect = lower value
[3] = S. cerevisiae deletion strains, locus YDL101C, strain DUN1, stronger effect = lower value
[4] = S. cerevisiae deletion strains, locus YDR150W, strain NUM1, stronger effect = lower value
[5] = S. cerevisiae deletion strains, locus YEL061C, strain CIN8, stronger effect = lower value
[6] = S. cerevisiae deletion strains, locus YGR078C, strain PAC10, stronger effect = lower value
[7] = S. cerevisiae deletion strains, locus YHR030C, strain SLT2, stronger effect = lower value
[8] = S. cerevisiae deletion strains, locus YHR087W, strain rtc3, stronger effect = lower value
[9] = S. cerevisiae deletion strains, locus YJR043C, strain POL32, stronger effect = lower value
[10] = S. cerevisiae deletion strains, locus YJR075W, strain HOC1, stronger effect = lower value
[11] = S. cerevisiae deletion strains, locus YLR039C, strain RIC1, stronger effect = lower value
[12] = S. cerevisiae deletion strains, locus YLR058C, strain SHM2 (second series), stronger effect = lower value
[13] = S. cerevisiae deletion strains, locus YLR085C, strain ARP6, stronger effect = lower value
[14] = S. cerevisiae deletion strains, locus YLR262C, strain YPT6, stronger effect = lower value
[15] = S. cerevisiae deletion strains, locus YML094W, strain GIM5, stronger effect = lower value
[16] = S. cerevisiae deletion strains, locus YMR219W, strain ESC1, stronger effect = lower value
[17] = S. cerevisiae deletion strains, locus YMR263W, strain SAP30, stronger effect = lower value
[18] = S. cerevisiae deletion strains, locus YNL153C, strain GIM3, stronger effect = lower value
[19] = S. cerevisiae deletion strains, locus YNL298W, strain CLA4 (second series), stronger effect = lower value
[20] = S. cerevisiae deletion strains, locus YNL322C, strain KRE1, stronger effect = lower value
[21] = S. cerevisiae deletion strains, locus YNR030W, strain Alg12, stronger effect = lower value
[22] = S. cerevisiae deletion strains, locus YPL055C, strain LGE1, stronger effect = lower value
[23] = S. cerevisiae deletion strains, locus YPL241C, strain CIN2, stronger effect = lower value
[24] = S. cerevisiae deletion strains, locus YPR135W, strain CTF4, stronger effect = lower value
[25] = S. cerevisiae strains, strain wild type, stronger effect = lower value
[26] = S. cerevisiae deletion strains, locus YCL061C, strain MRC1, stronger effect = lower value
[27] = S. cerevisiae deletion strains, locus YJL187C, strain SWE1, stronger effect = lower value
[28] = S. cerevisiae deletion strains, locus YOL006C, strain TOP1, stronger effect = lower value

Measured: normalized growth

Cc1ccc(Sc2nc(C)c([N+](=O)[O-])c(C)c2C#N)cc1
active: [7] 0.625 | [11] 0.664 | [14] 0.732
inactive: [1] 0.969 | [2] 0.982 | [3] 0.997 | [4] 0.99 | [5] 0.934 | [6] 0.979 | S. cerevisiae deletion strains, locus YGR229C, strain SMI1, stronger effect = lower value 0.978 | [8] 0.975 | [9] 0.967 | [10] 0.952 | S. cerevisiae deletion strains, locus YKL190W, strain CNB1, stronger effect = lower value 0.977 | [12] 0.969 | [13] 0.883 | [15] 1.01 | [16] 0.979 | [17] 0.97 | S. cerevisiae deletion strains, locus YMR307W, strain GAS1, stronger effect = lower value 0.763 | [18] 0.994 | [19] 0.947 | [20] 0.974 | [21] 0.965 | [22] 0.963 | [23] 1.06 | [24] 0.828 | [25] 0.974

CC(=O)CS(=O)(=O)c1ccc(Cl)cc1
inactive: [1] 1.02 | [2] 1.01 | [26] 1.01 | [3] 1.01 | S. cerevisiae deletion strains, locus YDL134C, strain PPH21, stronger effect = lower value 1 | [4] 0.969 | [5] 1.02 | [6] 1 | [7] 1 | [8] 0.998 | [27] 0.995 | [9] 0.988 | [10] 0.995 | [11] 1.02 | [12] 1 | [13] 1.04 | [14] 1.03 | [15] 1.02 | [16] 1.01 | [17] 0.969 | [18] 0.995 | [19] 0.992 | [20] 1.01 | [21] 1 | [28] 1.01 | [22] 1 | [23] 1.02 | [24] 0.933 | [25] 1

NC(=S)CS(=O)(=O)c1ccc(C(F)(F)F)cc1
active: [13] 1.23 [resistant]
inactive: [1] 0.977 | [2] 1.01 | [26] 1.02 | [3] 1.03 | [4] 0.998 | [5] 1.03 | [6] 1.01 | [7] 1.03 | [8] 1.01 | [27] 1.02 | [9] 1.01 | [10] 1.02 | [11] 1.09 | [12] 1.02 | [14] 1.07 | [15] 1.01 | [16] 1.02 | [17] 1.04 | S. cerevisiae deletion strains, locus YNL128W, strain TEP1, stronger effect = lower value 1.03 | [18] 1.02 | [19] 1.03 | [20] 1 | [21] 0.992 | [28] 1.23 | [22] 0.952 | [23] 1.09 | [24] 0.969
